Experiment [1] deals with Estrogen receptor beta (Homo sapiens) (UniProt Q92731). The experiment can be described thus: qHTS assay to identify small molecule antagonists of the estrogen receptor beta (ER-beta) signaling pathway (AID 1259378; active = well fitted inhibition curve with a large enough effect in the signal ratio in the repeat runs, not every such curve was filed as active; the % refers to the signal ratio; also: potency is read from the fitted curve at half-maximal effect). Summed up: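 Antagonist mode: compounds added to beta-lactamase reporter HEK293T ER-beta-UAS cells stimulated with E2 (1nM final), 16 hr at 37C. LiveBLAzer B/G FRET substrate, 2 hours room temperature, fluorescence read-out.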
Estrogen receptor beta (Homo sapiens), sequence (Q92731 whole entry, looked up): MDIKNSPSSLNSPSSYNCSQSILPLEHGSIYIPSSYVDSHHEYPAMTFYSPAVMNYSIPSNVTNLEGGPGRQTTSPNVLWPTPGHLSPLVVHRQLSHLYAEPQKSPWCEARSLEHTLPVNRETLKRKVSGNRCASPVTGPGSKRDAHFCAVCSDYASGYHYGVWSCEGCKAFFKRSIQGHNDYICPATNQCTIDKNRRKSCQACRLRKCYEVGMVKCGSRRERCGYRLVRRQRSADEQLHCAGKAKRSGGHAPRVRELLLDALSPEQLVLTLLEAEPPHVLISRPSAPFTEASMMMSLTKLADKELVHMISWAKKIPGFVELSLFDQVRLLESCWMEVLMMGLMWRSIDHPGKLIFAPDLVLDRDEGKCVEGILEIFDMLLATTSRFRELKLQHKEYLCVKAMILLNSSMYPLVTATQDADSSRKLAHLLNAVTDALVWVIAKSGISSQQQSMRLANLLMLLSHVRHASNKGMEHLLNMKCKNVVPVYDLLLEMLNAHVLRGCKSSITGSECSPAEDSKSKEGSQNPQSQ

Experiment [2] can be described thus: qHTS assay to identify small molecule agonists of the androgen receptor (AR) signaling pathway in the presence of an antagonist - cell viability counter screen (AID 1259379). Also: nearly all actives have a fitted effect of over 25% in size. Also: potency is read from the fitted curve at half-maximal effect. Summed up: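 In MDA-kb2 cells (human breast carcinoma, MMTV-luciferase), compounds at 15 concentrations plus 3.0uM nilutamide; 16 hr, 37C, 0% CO2; CellTiter-Fluor fluorescence read for viability.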
Background: qHTS replaces the single test concentration by a dilution series.

The nature of experiment [3]: qHTS assay to identify small molecule agonists of the estrogen receptor beta (ER-beta) signaling pathway - cell viability counter screen (AID 1259380). Also: nearly all actives have a fitted effect of over 30% in size. Also: potency is read from the fitted curve at half-maximal effect. Summed up:
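Viability of ER-beta-UAS-bla HEK293T cells was determined by CellTiter-Glo luminescence following 16 hr treatment with test compounds at 37C.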

In experiment [4] the target is Androgen receptor (Homo sapiens) (UniProt P10275). The experiment is described as follows: qHTS assay to identify small molecule agonists of the androgen receptor (AR) signaling pathway in the presence of an antagonist (AID 1259381; calls by dose curve; also: nearly all actives have a fitted effect of over 15% in size). Summed up: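 Here, 15-concentration compound series were pin-transferred onto MDA-kb2 MMTV-luciferase cells already dosed with nilutamide (3.0uM final). After 16hr at 37C, ONE-Glo was added and luminescence read 30min later at room temperature.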
Androgen receptor (Homo sapiens), sequence (P10275 whole entry, looked up): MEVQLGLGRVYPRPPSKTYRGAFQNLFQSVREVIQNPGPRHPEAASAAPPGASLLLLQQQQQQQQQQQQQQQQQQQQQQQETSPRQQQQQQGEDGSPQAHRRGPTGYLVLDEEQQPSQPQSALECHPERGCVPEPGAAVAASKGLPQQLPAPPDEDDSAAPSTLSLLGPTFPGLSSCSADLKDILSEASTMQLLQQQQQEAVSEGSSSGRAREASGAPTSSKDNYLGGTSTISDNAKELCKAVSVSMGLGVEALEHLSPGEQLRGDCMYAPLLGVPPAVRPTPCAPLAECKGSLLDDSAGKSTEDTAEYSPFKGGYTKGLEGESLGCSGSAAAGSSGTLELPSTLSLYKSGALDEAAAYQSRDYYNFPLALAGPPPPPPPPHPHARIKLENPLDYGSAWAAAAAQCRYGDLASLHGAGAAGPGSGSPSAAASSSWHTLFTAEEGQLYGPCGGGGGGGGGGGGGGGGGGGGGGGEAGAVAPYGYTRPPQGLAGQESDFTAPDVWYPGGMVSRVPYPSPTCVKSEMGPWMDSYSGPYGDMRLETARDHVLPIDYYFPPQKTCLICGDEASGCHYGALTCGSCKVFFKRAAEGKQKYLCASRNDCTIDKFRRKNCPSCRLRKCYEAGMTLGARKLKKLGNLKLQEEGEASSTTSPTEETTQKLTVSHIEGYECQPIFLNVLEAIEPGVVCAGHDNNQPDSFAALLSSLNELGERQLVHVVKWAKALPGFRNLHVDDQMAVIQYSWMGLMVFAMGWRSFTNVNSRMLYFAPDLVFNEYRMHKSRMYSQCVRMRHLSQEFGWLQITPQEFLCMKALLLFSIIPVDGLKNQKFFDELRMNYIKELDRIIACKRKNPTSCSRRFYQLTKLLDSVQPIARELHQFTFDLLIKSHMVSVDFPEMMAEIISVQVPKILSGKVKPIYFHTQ

The nature of experiment [5]: qHTS assay to identify small molecule antagonists of the estrogen receptor beta (ER-beta) signaling pathway - cell viability counter screen (AID 1259382). Also: nearly all actives have a fitted effect of over 55% in size. Also: potency is read from the fitted curve at half-maximal effect. Summed up: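 Tox21 10K library tested in qHTS format on ER-beta-bla HEK293T cells stimulated with 1nM E2; 16 hr treatment at 37C. Same-well CellTiter-Glo luminescence served as the cell viability measure.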
The nature of experiment [6]: qHTS assay to identify small molecule agonists or antagonists of the thyroid stimulating hormone receptor (TSHR) signaling pathway - wild type cell line counter screen (AID 1259384; calls by dose curve). Summed up: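 Counter screen in untransfected Hek293: compounds (15-point titration, triplicate) plus phosphodiesterase inhibitor Ro20-1724 added after 18 h plating; 30 min RT. Intracellular cAMP via competitive d2/cryptate immunoassay, 1 h incubation.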

The target in experiment [7] is Thyrotropin receptor (Homo sapiens) (UniProt P16473). The experiment can be described thus: qHTS assay to identify small molecule antagonists of the thyroid stimulating hormone receptor (TSHR) signaling pathway (AID 1259385; calls by dose curve; also: nearly all actives have a fitted effect of over 20% in size; also: potency is read from the fitted curve at half-maximal effect). Summed up: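 Antagonist mode: compound-treated TSHR-expressing HEK293 cells were stimulated with 1.5 ng/mL TSH (final) in presence of Ro20-1724 for 30 min at RT. HTRF cAMP detection after 1 h; each compound tested at 15 concentrations, triplicate.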
Thyrotropin receptor (Homo sapiens), sequence (P16473 whole entry, looked up): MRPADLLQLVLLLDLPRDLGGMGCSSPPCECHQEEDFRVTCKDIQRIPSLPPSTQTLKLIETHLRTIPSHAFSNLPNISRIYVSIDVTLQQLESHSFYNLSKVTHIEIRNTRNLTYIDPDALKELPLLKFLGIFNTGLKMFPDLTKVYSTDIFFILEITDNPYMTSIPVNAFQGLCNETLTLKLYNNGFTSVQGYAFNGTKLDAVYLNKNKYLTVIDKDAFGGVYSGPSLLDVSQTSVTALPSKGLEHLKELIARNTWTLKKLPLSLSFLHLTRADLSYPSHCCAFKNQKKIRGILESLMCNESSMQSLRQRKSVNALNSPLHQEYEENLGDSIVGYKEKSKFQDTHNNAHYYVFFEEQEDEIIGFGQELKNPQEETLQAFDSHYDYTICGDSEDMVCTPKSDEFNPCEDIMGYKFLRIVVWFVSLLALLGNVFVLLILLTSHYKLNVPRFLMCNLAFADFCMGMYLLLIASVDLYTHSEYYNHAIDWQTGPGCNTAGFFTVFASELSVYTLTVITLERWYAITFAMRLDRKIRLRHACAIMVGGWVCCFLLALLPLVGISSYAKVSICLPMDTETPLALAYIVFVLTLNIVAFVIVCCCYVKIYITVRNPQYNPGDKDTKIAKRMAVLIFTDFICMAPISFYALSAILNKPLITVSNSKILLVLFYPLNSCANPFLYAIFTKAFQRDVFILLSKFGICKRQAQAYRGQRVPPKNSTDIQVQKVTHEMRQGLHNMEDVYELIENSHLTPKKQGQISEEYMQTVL

Experiment [8] in a line: qHTS assay to identify small molecule agonists of the estrogen receptor alpha (ER-alpha) signaling pathway in the presence of an antagonist - cell viability counter screen (AID 1259386).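 Also: series mostly up to about 92 µM; cells exposed to compounds for 22 h at 37 °C before the viability read; nearly all actives have a fitted effect of over 30% in size.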 Summed up: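 Fluorescent CellTiter-Fluor viability signal from VM7Luc4E2 cells, with the reagent added during the final hour of a 22hr compound exposure at 37C in the presence of 10.0nM ICI-182,780.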

Experiment [9] has as its target Progesterone receptor (Homo sapiens) (UniProt P06401). The experiment can be described thus: qHTS assay to identify small molecule agonists of the progesterone receptor (PR) signaling pathway (AID 1346784; calls by dose curve; also: nearly all actives have a fitted effect of over 30% in size). Summed up: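 Agonist qHTS: compounds pinned onto 3,000 PR-UAS-bla HEK 293T cells per well in charcoal-stripped serum medium, 16hr at 37C, then beta-lactamase activity measured by LiveBLAzer FRET fluorescence after 2 hours at room temperature.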

The target is the same in experiment [10]. The experiment can be described thus: qHTS assay to identify small molecule antagonists of the progesterone receptor (PR) signaling pathway (AID 1346795; active = well fitted inhibition curve with a large enough effect in the signal ratio in the repeat runs, not every such curve was filed as active; the % refers to the signal ratio; also: potency is read from the fitted curve at half-maximal effect). Summed up:
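Antagonist mode with agonist R5020 at 1 nM final and 16 hr incubation at 37C. Reporter was beta-lactamase driven by UAS in HEK293T (PR-UAS-bla), 2% charcoal-stripped serum; signal from LiveBLAzer FRET substrate, 2 hr at room temperature.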

Experiment [11] can be described thus: qHTS assay to identify small molecule antagonists of the progesterone receptor (PR) signaling pathway - cell viability counter screen (AID 1346798). Also: nearly all actives have a fitted effect of over 50% in size. Also: potency is read from the fitted curve at half-maximal effect. Summed up:
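Cytotoxicity read as CellTiter-Glo luminescence (30 min, room temperature) in the same wells as the beta-lactamase readout. HEK293T PR-UAS-bla cells in charcoal-stripped 2% FBS received compound and R5020, then 16 h at 37C, 5% CO2.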

Experiment [12] can be described thus: qHTS assay to identify small molecule agonists of the progesterone receptor (PR) signaling pathway - cell viability counter screen (AID 1346799; calls by dose curve; also: nearly all actives have a fitted effect of over 45% in size; also: potency is read from the fitted curve at half-maximal effect). Summed up:
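Cytotoxicity measured by CellTiter-Glo luminescence (30 min, RT) in the same wells as the PR beta-lactamase agonist read. Those HEK293T cells had 16 h compound treatment at 37 C in 2% charcoal-stripped FBS medium.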

Experiment [13] can be described thus: qHTS assay to identify small molecule antagonists of the TGF-beta/Smad signaling pathway - cell viability counter screen (AID 1346824). Also: nearly all actives have a fitted effect of over 50% in size. Summed up:
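Cytotoxicity counter-screen run in the same wells as the beta-lactamase Smad reporter read: CellTiter-Glo luminescence after 30 min at room temperature. HEK 293T SBE-bla cells had 5 hr compound exposure at 37 C with TGF-beta1 (0.25 ng/mL stock).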

Experiment [14] can be described thus: qHTS assay to identify small molecule agonists of the TGF-beta/Smad signaling pathway - cell viability counter screen (AID 1346829). Also: top concentration of the series differs between compounds; nearly all actives have a fitted effect of over 45% in size. Summed up:
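Luminescence from CellTiter-Glo, read after a 30 min room-temperature incubation, gives cell viability of SBE-bla HEK 293T cells treated 5 hr with compounds at 37 C.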

Experiment [15] can be described thus: qHTS assay to identify small molecule agonists of the TGF-beta/Smad signaling pathway (AID 1346859; active = well fitted activation curve with a large enough effect in the signal ratio in the repeat runs, not every such curve was filed as active; the % refers to the signal ratio; also: series mostly up to about 77 µM). Summed up: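 Fluorescence (ex 405 nm; em 460 and 530 nm) was read 2 h after LiveBLAzer FRET substrate at RT. The preceding compound treatment of overnight-plated SBE-bla HEK293T cells lasted 5 h at 37 C.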
Experiment [16] deals with Thyrotropin-releasing hormone receptor (Homo sapiens) (UniProt P34981). The experiment can be described thus: qHTS assay to identify small molecule agonists of the thyrotropin-releasing hormone receptor (TRHR) signaling pathway (AID 1346891; calls by dose curve; also: series mostly up to about 58 µM). Summed up: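 Agonist-mode intracellular calcium readout: kinetic fluorescence over 3 min at 1 s intervals after compound addition to TRHR-HEK293 cells (18 h seeded, 2 h dye-loaded at 37 C). Fifteen concentrations, triplicates.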
Thyrotropin-releasing hormone receptor (Homo sapiens), sequence (P34981 whole entry, looked up): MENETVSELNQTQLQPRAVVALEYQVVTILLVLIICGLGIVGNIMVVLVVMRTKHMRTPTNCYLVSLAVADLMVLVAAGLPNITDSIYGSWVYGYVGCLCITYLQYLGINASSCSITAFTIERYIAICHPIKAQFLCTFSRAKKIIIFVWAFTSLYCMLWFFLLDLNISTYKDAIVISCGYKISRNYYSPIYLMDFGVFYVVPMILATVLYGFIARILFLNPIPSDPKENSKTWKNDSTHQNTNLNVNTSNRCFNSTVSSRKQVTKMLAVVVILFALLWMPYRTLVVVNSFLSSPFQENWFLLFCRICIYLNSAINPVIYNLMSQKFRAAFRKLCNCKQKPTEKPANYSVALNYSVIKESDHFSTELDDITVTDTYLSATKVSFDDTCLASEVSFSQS

A short description of experiment [17]: Human pregnane X receptor (PXR) small molecule agonists, qHTS cell viability counter screen (AID 1346977). Also: nearly all actives have a fitted effect of over 50% in size. Also: potency is read from the fitted curve at half-maximal effect. Summed up:
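Same-well viability read: CellTiter-Fluor added after 23 hr compound exposure, fluorescence measured 1 hr later. Cells were PXR-Luc HepG2 seeded at 2,000/well in 5% charcoal-stripped FBS medium, rested 5 hr before dosing at 37 C.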

Experiment [18] deals with Estrogen receptor (Homo sapiens) (UniProt P03372). The experiment can be described thus: qHTS assay to identify small molecule agonists of the estrogen receptor alpha (ER-alpha) signaling pathway in the presence of an antagonist (AID 1259383; calls by dose curve; also: top concentration of the series differs between compounds; nearly all actives have a fitted effect of over 15% in size). Summed up:
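In VM7Luc4E2 cells, 4,000 per well, compounds at 15 concentrations were co-incubated 22hr at 37C with 10.0nM final ICI-182,780. Luminescence from the stably transfected 4×ERE-luciferase reporter was recorded 30min after ONE-Glo addition.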

Experiment [19] concerns the target Thyrotropin-releasing hormone receptor (Homo sapiens) (UniProt P34981). The experiment can be described thus: qHTS assay to identify small molecule antagonists of the thyrotropin-releasing hormone receptor (TRHR) signaling pathway (AID 1346877; active = well fitted inhibition curve with a large enough effect in the repeat runs, not every such curve was filed as active; also: series mostly up to about 51 µM). Summed up: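 In this cell-based calcium flux format, HEK293 cells expressing TRHR received test compound for 5 min before the agonist TRH (1 nM final). Dye loading lasted 2 h at 37 °C.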

For eight compounds, Potency and outcome results are on record in PubChem BioAssay (Tox21).

Inconclusive results are not listed. The source made the active and inactive calls. Unless noted, calls follow the shape of the dose curve; as a rule, active = well fitted curve in the direction sought with a large enough effect in the repeat runs; inconclusive = weak or mixed curves; inactive = no such curve, though single readings can be large; an effect the other way counts as inactive or inconclusive.

Estrogen receptor (Homo sapiens), sequence (P03372 whole entry, looked up): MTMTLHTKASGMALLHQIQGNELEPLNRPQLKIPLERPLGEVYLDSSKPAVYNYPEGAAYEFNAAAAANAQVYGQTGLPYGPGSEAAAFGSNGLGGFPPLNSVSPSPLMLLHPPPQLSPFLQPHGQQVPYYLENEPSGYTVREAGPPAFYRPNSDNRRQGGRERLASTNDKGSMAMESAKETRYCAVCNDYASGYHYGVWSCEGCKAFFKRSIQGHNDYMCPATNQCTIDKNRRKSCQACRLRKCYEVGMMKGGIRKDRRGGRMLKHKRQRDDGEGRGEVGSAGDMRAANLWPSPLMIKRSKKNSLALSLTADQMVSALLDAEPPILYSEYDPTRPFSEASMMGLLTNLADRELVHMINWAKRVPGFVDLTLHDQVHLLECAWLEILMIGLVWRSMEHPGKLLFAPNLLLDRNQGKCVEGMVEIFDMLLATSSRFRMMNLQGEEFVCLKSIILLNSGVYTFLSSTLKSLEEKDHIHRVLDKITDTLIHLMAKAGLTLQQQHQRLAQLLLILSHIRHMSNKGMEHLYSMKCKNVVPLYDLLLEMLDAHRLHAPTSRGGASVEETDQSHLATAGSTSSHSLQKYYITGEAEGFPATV
Progesterone receptor (Homo sapiens), sequence (P06401 whole entry, looked up): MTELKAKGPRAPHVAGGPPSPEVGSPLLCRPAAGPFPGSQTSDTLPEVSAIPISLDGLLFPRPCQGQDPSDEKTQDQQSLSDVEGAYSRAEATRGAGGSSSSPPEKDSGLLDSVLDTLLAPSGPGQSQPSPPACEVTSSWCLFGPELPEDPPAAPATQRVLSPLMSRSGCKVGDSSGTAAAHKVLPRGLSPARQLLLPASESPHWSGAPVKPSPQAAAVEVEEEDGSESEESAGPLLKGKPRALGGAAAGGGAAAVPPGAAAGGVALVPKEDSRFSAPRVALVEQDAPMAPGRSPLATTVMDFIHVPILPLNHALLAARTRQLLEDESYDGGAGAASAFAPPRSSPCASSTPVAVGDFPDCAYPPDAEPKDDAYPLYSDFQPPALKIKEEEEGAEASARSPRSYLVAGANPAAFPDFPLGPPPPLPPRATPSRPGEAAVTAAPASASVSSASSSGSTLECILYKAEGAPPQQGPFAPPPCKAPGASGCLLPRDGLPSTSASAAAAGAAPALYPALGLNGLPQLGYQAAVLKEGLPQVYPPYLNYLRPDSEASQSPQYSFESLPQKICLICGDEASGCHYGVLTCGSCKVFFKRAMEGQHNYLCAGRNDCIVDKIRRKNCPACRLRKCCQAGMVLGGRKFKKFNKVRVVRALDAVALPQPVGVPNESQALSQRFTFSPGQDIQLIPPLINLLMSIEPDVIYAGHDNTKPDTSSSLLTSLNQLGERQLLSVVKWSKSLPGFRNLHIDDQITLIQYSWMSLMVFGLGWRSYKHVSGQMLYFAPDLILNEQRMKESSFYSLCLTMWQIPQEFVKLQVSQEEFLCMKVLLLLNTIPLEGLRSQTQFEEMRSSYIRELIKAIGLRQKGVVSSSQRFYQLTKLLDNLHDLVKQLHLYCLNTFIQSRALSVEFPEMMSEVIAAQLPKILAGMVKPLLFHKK

Consider `CCCC(=O)OCC(COC(=O)CCC)OC(=O)CCC`, for which the Potency entry in experiment [1], in [2], in experiment [3], in experiment [4], in experiment [5] and in experiment [7] was “inactive” each time. The Potency result in experiment [8], in [10], in experiment [11], in experiment [12], in [13] and in [14] was “inactive” each time. Also, the Potency result in [15], in experiment [16] and in experiment [17] was “inactive” in each case. Moreover, the call in experiment [6] and in experiment [9] was inactive.

With `CNC(=O)c1cc(Oc2ccc(NC(=O)Nc3ccc(Cl)c(C(F)(F)F)c3)cc2)ccn1`, the Potency was 9.44 µM (active) in experiment [1]; 29.8 µM (active) in experiment [2]; 29.8 µM (active) in [3]; 11.9 µM (active) in experiment [10]; 33.5 µM (active) in experiment [11]; 23.7 µM (active) in experiment [17]. For the same compound, the Potency result in experiment [18], in [7], in experiment [15], in experiment [19] and in experiment [16] was “inactive” throughout.

For the compound `CC(C)=C1CC[C@@H](C)CC1=O`, the Potency entry in experiment [1], in experiment [2], in [3], in experiment [5], in [18] and in [7] was “inactive” each time. Besides, the Potency result in experiment [8], in experiment [10], in experiment [11], in experiment [12], in experiment [15] and in [17] was “inactive” throughout. Besides, the compound was classed as inactive in experiment [6] and in [9].

Take `CC(C)(c1cc(Br)c(OCCO)c(Br)c1)c1cc(Br)c(OCCO)c(Br)c1`: the Potency in [1] was 4.75 µM (active); in experiment [2] it was 47.5 µM (active); in experiment [3] it was 42.3 µM (active); in [5] it was 53.3 µM (active); in [10], 5.33 µM (active); in [11], 29.9 µM (active). For the same compound, the Potency in experiment [12] is 33.6 µM (active). The Potency result in experiment [4], in experiment [18], in [13] and in [15] was “inactive” each time.

On to `Brc1ccccn1`, for which the Potency result in [1], in experiment [2], in [3], in experiment [5], in experiment [7] and in experiment [8] was “inactive” each time. Besides, the Potency result in experiment [10], in experiment [11], in experiment [12], in experiment [13], in experiment [14] and in [15] was “inactive” each time. The Potency entry in experiment [19], in experiment [16] and in experiment [17] was “inactive” each time. The compound was classed as inactive in [9].

For `Cc1ccc(O)cn1`, the Potency entry in [1], in [2], in experiment [4], in experiment [5], in experiment [18] and in experiment [7] was “inactive” in each case. Further, the Potency entry in experiment [8], in [11], in experiment [12], in [13], in experiment [14] and in experiment [15] was “inactive” each time. Besides, the Potency entry in experiment [19], in [16] and in [17] was “inactive” each time. Further, the call in experiment [6] was inactive.

Turning to `CC(NCCC(c1ccccc1)c1ccccc1)c1ccccc1` (stereo unspecified), the Potency is 26.6 µM (active) in [1]; 23.7 µM (active) in experiment [2]; 18.8 µM (active) in experiment [3]; 18.8 µM (active) in [5]; 29.8 µM (active) in experiment [7]; 29.8 µM (active) in [10]. Moreover, the figures for the Potency in experiment [11] and in [17] were 21.1 µM (active) and 26.6 µM (active), respectively. In addition, the Potency entry in experiment [4], in experiment [18], in experiment [15], in experiment [19] and in experiment [16] was “inactive” each time. In experiment [9], the compound was called inactive.

As for `C=C[C@](C)(O)CC[C@@H]1[C@@]2(C)CCCC(C)(C)[C@@H]2CC[C@@]1(C)O`, the Potency in experiment [1] is 27.3 µM (active); in experiment [3], 48.6 µM (active); in experiment [5], 61.1 µM (active). Besides, the Potency entry in experiment [7], in experiment [8], in [14] and in experiment [15] was “inactive” throughout.
